“And” between values parts separate entries of the source, which are not always exact repeats. Identical values can stand only once. Records with an inconclusive call do not appear. The source made the active and inactive calls. Unless noted, calls follow the shape of the dose curve; as a rule, active = well fitted curve in the direction sought with a large enough effect in the repeat runs; inconclusive = weak or mixed curves; inactive = no such curve, though single readings can be large; an effect the other way counts as inactive or inconclusive.
Tests used:
[1] = molecular target: Thyrotropin receptor (Homo sapiens) (UniProt P16473); test: qHTS assay to identify small molecule agonists of the thyroid stimulating hormone receptor (TSHR) signaling pathway (AID 1224843; calls by dose curve; also: nearly all actives have a fitted effect of over 45% in size)
Chain of Thyrotropin receptor (Homo sapiens) (P16473 whole entry, looked up): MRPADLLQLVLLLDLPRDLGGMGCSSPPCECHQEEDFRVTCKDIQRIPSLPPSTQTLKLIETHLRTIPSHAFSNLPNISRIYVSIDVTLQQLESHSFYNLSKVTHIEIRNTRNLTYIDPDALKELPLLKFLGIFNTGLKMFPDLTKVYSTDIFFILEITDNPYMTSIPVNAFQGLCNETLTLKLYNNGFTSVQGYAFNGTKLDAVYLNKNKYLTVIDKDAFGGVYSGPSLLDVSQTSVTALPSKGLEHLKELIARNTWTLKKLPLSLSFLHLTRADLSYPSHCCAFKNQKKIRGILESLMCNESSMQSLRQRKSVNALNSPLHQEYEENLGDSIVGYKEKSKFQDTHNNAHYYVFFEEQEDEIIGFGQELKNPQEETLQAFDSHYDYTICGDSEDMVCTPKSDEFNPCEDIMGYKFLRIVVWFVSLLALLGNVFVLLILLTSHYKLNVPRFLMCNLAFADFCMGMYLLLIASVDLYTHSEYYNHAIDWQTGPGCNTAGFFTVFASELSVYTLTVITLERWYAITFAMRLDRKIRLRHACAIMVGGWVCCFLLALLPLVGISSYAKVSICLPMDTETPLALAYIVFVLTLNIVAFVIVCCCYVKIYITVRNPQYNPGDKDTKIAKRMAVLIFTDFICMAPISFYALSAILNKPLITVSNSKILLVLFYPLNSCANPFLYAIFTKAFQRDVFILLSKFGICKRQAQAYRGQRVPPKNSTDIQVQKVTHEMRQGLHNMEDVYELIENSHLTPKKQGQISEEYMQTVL
Method in brief: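 TSHR-HEK293 cells in agonist mode, 30 min room-temperature step, then cAMP measured by competitive HTRF (cAMP-d2 with anti-cAMP cryptate) after 1 h at room temperature. Tested at 15 concentrations in triplicate.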

[2] = qHTS assay to identify small molecule agonists of the hypoxia (HIF-1) signaling pathway - cell viability counter screen (AID 1224844; calls by dose curve; also: nearly all actives have a fitted effect of over 50% in size)
Method in brief: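 HRE-bla ME-180 cells, 2,000/well in 0.5% dialyzed FBS medium, treated 17 h at 37C with compounds. Viability read in the same wells as the bla reporter, by CellTiter-Glo luminescence after 30 min at room temperature.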

[3] = qHTS assay to identify small molecule agonists of H2AX (AID 1224845; active = well fitted activation curve with a large enough effect in the signal ratio in the repeat runs, not every such curve was filed as active; the % refers to the signal ratio)
Method in brief: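 Wild-type CHO-K1 cells, plated overnight, exposed 3hr at 37C to 15 concentrations (0.76% DMSO final). Lysed, then HTRF anti-pH2AX (S139) cryptate and anti-H2AX-d2 antibodies, 24 hr room temperature; 665/620 nm emission read.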

[4] = qHTS assay to identify small molecule agonists of the hypoxia (HIF-1) signaling pathway (AID 1224846; active = well fitted activation curve with a large enough effect in the signal ratio in the repeat runs, not every such curve was filed as active; the % refers to the signal ratio)
Method in brief: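 HRE-bla ME-180 beta-lactamase reporter cells in medium with 0.5% dialyzed FBS, pre-incubated 5 h then exposed to compounds 17 h at 37C, 5% CO2; reporter induction read with CCF4-AM FRET substrate.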

[5] = qHTS RealTime-Glo MT Cell Viability Assay in HepG2 cells - 24 hour (AID 1224867); also: nearly all actives have a fitted effect of over 50% in size
Method in brief: (§1)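 Real-time, nonlytic viability: 600 HepG2 cells/well mixed with NanoLuc enzyme plus prosubstrate; 5 h settle, compound (DMSO) added by pintool; luminescence monitored over 40 h at 37 C.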

[6] = qHTS RealTime-Glo MT Cell Viability Assay in HEK293 cells - 32 hour (AID 1224868); also: top concentration of the series differs between compounds; nearly all actives have a fitted effect of over 50% in size
Method in brief: (§2)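 Cells + reagent dispensed (600 cells/well, HEK293) → 5 h at 37 C/5% CO2 → 23 nL compound in DMSO pinned → 40 h at 37 C → luminescence read at 0, 8, 16, 24, 32, 40 h.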

[7] = A CellTox Green Cytotoxicity Assay to monitor cytotoxicity in HEK293 cells - 0 hour (AID 1224869); also: nearly all actives have a fitted effect of over 50% in size
Method in brief: (§3)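 HEK293 cells, 600/well, were preincubated 5 hours and then exposed to compounds at 37 C for up to 40 hours. A cell-impermeant cyanine dye staining dead-cell DNA was read by fluorescence at 0, 8, 16, 24, 32 and 40 h time points.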

[8] = qHTS RealTime-Glo MT Cell Viability Assay in HepG2 cells - 40 hour (AID 1224870); also: nearly all actives have a fitted effect of over 50% in size
Method in brief: (§4)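 HepG2 cells (600/well) mixed with RealTime-Glo MT reagent, settled 5 h at 37 C/5% CO2 before compound addition. Nonlytic NanoLuc luminescence from viable-cell prosubstrate reduction read repeatedly during 40 h treatment at 37 C.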

[9] = A CellTox Green Cytotoxicity Assay to monitor cytotoxicity in HEK293 cells - 40 hour (AID 1224871); also: nearly all actives have a fitted effect of over 45% in size
Method in brief: as §3

[10] = qHTS RealTime-Glo MT Cell Viability Assay in HEK293 cells - 16 hour (AID 1224872)
Method in brief: as §2

[11] = qHTS RealTime-Glo MT Cell Viability Assay in HepG2 cells - 8 hour (AID 1224873); also: nearly all actives have a fitted effect of over 55% in size
Method in brief: as §4

[12] = qHTS RealTime-Glo MT Cell Viability Assay in HEK293 cells - 40 hour (AID 1224874); settings: RealTime-Glo luminescence; max response: active compounds read low; also: nearly all actives have a fitted effect of over 50% in size
Method in brief: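 600 cells/well were plated with the nonlytic NanoLuc/prosubstrate reagent, pre-incubated 5 h, then given 23 nL of compound in DMSO. Incubation at 37 C for 40 h, with luminescence from viable-cell-reduced substrate read repeatedly from 0 h.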

[13] = A CellTox Green Cytotoxicity Assay to monitor cytotoxicity in HEK293 cells - 24 hour (AID 1224875); also: nearly all actives have a fitted effect of over 45% in size
Method in brief: as §3

[14] = A CellTox Green Cytotoxicity Assay to monitor cytotoxicity in HepG2 cells - 16 hour (AID 1224876); also: nearly all actives have a fitted effect of over 45% in size
Method in brief: (§5)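 HepG2 cells, 600/well, preincubated 5 h with CellTox Green dye, then exposed to Tox21 compounds in DMSO at 37 C for up to 40 h. Dead-cell DNA fluorescence read at the indicated time point.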

[15] = qHTS RealTime-Glo MT Cell Viability Assay in HepG2 cells - 32 hour (AID 1224877); also: nearly all actives have a fitted effect of over 55% in size
Method in brief: as §1

[16] = A CellTox Green Cytotoxicity Assay to monitor cytotoxicity in HepG2 cells - 24 hour (AID 1224878); also: nearly all actives have a fitted effect of over 45% in size
Method in brief: as §5

[17] = A CellTox Green Cytotoxicity Assay to monitor cytotoxicity in HepG2 cells - 40 hour (AID 1224879); also: nearly all actives have a fitted effect of over 40% in size
Method in brief: as §5

[18] = qHTS assay to identify small molecule agonists of H2AX - cell viability counter screen (AID 1224847; calls by dose curve; also: top concentration of the series differs between compounds; nearly all actives have a fitted effect of over 30% in size)
Method in brief: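 Cytotoxicity counter screen in wild-type CHO-K1 cells: a 3 hr compound treatment at 37C across 15 concentrations, followed by CellTiter-Glo luminescence to gauge viable cells.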

[19] = qHTS assay to identify small molecule antagonists of the estrogen related receptor (ERR) signaling pathway from Tox21 library (AID 1224848); also: nearly all actives have a fitted effect of over 50% in size
Method in brief: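 ERR reporter cell line (from NTP) seeded 2,000 cells/well, rested 6 h at 37 C/5% CO2, then pin-dosed with compounds in DMSO. After 18 h at 37 C, ONE-Glo added; luminescence read after 30 min at room temperature.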

[20] = qHTS assay to identify small molecule agonists of the estrogen related receptor (ERR) signaling pathway from Tox21 library (AID 1224849; calls by dose curve; also: nearly all actives have a fitted effect of over 15% in size); settings: ERR reporter cell line, ONE-Glo luciferase, 18 h; at 92.4 µM (top of the series)
Method in brief: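 ERR reporter cells (NTP line) pre-incubated 6 hours at 37 C, then exposed to compounds for 18 hours at 37 C. ONE-Glo luciferase luminescence was read after 30 minutes at room temperature.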
% is scaled to controls: 0 for no effect and ±100 for the full control effect.

Cc1cccc(C)c1N
inactive: Potency [1] | Potency [2] | Potency [3] | outcome [4] | outcome [5] | Potency [6] | Potency [7] | outcome [8] | Potency [9] | outcome [10] | outcome [11] | max response [12] -0.963% and 19.7% | Potency [13] | Potency [14] | outcome [15] | Potency [16] | Potency [17]

ClCCOCCCl
inactive: Potency [1] | Potency [2] | Potency [3] | outcome [4] | Potency [18] | outcome [5] | Potency [6] | Potency [7] | outcome [8] | Potency [9] | outcome [10] | outcome [11] | Potency [13] | Potency [14] | outcome [15] | Potency [16] | Potency [17]

C/C=C/c1ccc2c(c1)OCO2
inactive: Potency [1] | Potency [2] | Potency [3] | outcome [4] | Potency [18] | outcome [5] | Potency [6] | Potency [7] | outcome [8] | Potency [9] | outcome [10] | outcome [11] | max response [12] -5.98% and -4.01% | Potency [13] | Potency [14] | outcome [15] | Potency [16] | Potency [17]

CC(C)(C)C(=O)CCl
inactive: Potency [1] | Potency [2] | Potency [3] | outcome [4] | Potency [18] | Potency [19] | activity change, positive = activation [20] 2.78% and 6.55% | outcome [5] | Potency [6] | Potency [7] | outcome [8] | Potency [9] | outcome [10] | outcome [11] | Potency [13] | Potency [14] | outcome [15] | Potency [16] | Potency [17]

C=CC#N
inactive: Potency [1] | Potency [2] | Potency [3] | outcome [4] | Potency [19] | activity change, positive = activation [20] 0.57% and 1.17% | outcome [5] | Potency [6] | Potency [7] | outcome [8] | Potency [9] | outcome [10] | outcome [11] | Potency [13] | Potency [14] | outcome [15] | Potency [17]

CCCCC(CC)C(=O)Cl (stereo not drawn)
inactive: Potency [1] | Potency [2] | Potency [3] | outcome [4] | Potency [18] | outcome [5] | Potency [6] | Potency [7] | outcome [8] | Potency [9] | outcome [10] | outcome [11] | max response [12] 14.8% and -0.733% | Potency [13] | Potency [14] | outcome [15] | Potency [17]

COc1nc(NC(C)C)nc(NC(C)C)n1
inactive: Potency [1] | Potency [2] | Potency [3] | outcome [4] | Potency [19] | activity change, positive = activation [20] 1.12% and 6.24% | outcome [5] | Potency [6] | Potency [7] | outcome [8] | Potency [9] | outcome [10] | outcome [11] | Potency [13] | Potency [14] | outcome [15] | Potency [16] | Potency [17]

Source: PubChem BioAssay (Tox21)
